Experimental data: PubChem BioAssay
Activity calls are given as the source filed them.

Experiments:
[1] = optical density shifts of acrAB sulA E. coli – strain DRC41, OD650, 48 h, E. coli filamentation inducer project, primary screen (AID 1152); conditions: higher = more signal, called active from +8 up or from −8 down;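 note: E. coli MC1000 strain DRC41 lacking acrAB efflux pump and sulA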
[2] = probe aLefty1 binding on compound microarray – biochemical, small-molecule microarray, 635/667 nm fluorescence, primary screen (AID 1153); conditions: higher = more signal;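 note: score merges spot fluorescence with signal-to-noise ratio from the scanned slide images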
[3] = plasmodial surface anion channel blockers, osmotic lysis – cell-based, P. falciparum Indochina, OD700, 1 h, primary screen (AID 1154); conditions: P. falciparum Indochina infected RBC osmotic lysis, higher = more signal, called active from +8 up or from −8 down
[4] = plasmodial surface anion channel blockers, osmotic lysis – cell-based, P. falciparum Indochina, OD700, 2 h, primary screen (AID 1155);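 note: lysis reports solute entry through the parasite surface anion channel PSAC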; conditions: P. falciparum Indochina infected erythrocytes, higher = more signal, called active from +8 up or from −8 down
[5] = changes in parasitized red cell lysis, either direction – P. falciparum Indochina, OD700, 3 h, PSAC antagonist project, primary screen (AID 1156); conditions: P. falciparum-infected erythrocytes, osmotic lysis, higher = more signal, called active from +8 up or from −8 down
[6] = plasmodial surface anion channel blockers, osmotic lysis – cell-based, P. falciparum Indochina, OD700, 18 h, primary screen (AID 1157); conditions: P. falciparum Indochina infected erythrocytes, osmotic lysis OD700, 18 h; higher = more signal, called active from +8 up or from −8 down
[7] = S6 kinase pathway phospho-S6 level changes – cell-based, A549, cytoblot, luminescence, serum-stimulated, primary screen (AID 1158); conditions: 5 h, higher = more signal;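 note: serum-stimulated A549 lung adenocarcinoma cells; signal is phosphorylated S6 detected by cytoblot immunostaining with HRP secondary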
[8] = target: NADPH oxidase 2 (Homo sapiens) (UniProt P04839); assay: compounds shifting NOX2 Amplex Red fluorescence – cell-based, HEK293-NOX2, PMA-stimulated, NOX inhibitor project, primary screen (AID 1159); conditions: 45 min, higher = more signal, called active from +8 up or from −8 down; note: test concentration not given here
[9] = target: NADPH oxidase 4 (Homo sapiens) (UniProt Q9NPH5); assay: compounds shifting NOX4 Amplex Red fluorescence – cell-based, HEK293-NOX4, tetracycline-induced, NOX inhibitor project, primary screen (AID 1160); conditions: HEK293-NOX4, Amplex Red H2O2 fluorescence, 45 min; higher = more signal, called active from +8 up or from −8 down
[10] = target: NADPH oxidase 5 (Homo sapiens) (UniProt Q96PH1); assay: compounds shifting NOX5 Amplex Red fluorescence – cell-based, HEK293-NOX5, NOX inhibitor project, primary screen (AID 1161); conditions: HEK293-NOX5, ionomycin, 45 min, higher = more signal
[11] = compound effects on lung adenocarcinoma cell viability – A549, calcein-AM fluorescence, 48 h, basal, profiling panel (AID 1162); conditions: higher = more signal; note: test concentration not given here
[12] = compound effects on differentiated 3T3-L1 adipocyte viability – cell-based, 3T3-L1 adipocytes, calcein-AM fluorescence, 48 h, basal, profiling panel (AID 1163); conditions: 3T3-L1 adipocytes viability, higher = more signal; note: test concentration not given here
[13] = compound effects on hepatocellular carcinoma cell viability – HepG2, calcein-AM fluorescence, 48 h, basal, profiling panel (AID 1164); conditions: higher = more signal; note: test concentration not given here
[14] = compound effects on multiple myeloma cell viability – MM1S, calcein-AM fluorescence, 48 h, basal, profiling panel (AID 1165); conditions: higher = more signal; note: test concentration not given here
[15] = calcein-AM signal in unstimulated myeloma cells – cell-based, calcein-AM fluorescence, 48 h, PK04 Diversity Set, profiling panel (AID 1166); conditions: RPMI8226 myeloma viability, higher = more signal;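 note: cells grown under basal conditions without added stimulus; test concentration not given here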
[16] = JC-1 mitochondrial signal, unstimulated HepG2 cells – cell-based, JC-1 fluorescence, 24 h, 100 nL compound, profiling panel (AID 1167); conditions: HepG2 mitochondrial potential, higher = more signal; note: test concentration not given here
[17] = JC-1 mitochondrial signal, unstimulated adipocytes – cell-based, JC-1 fluorescence, 3T3-L1 adipocytes, 24 h, 100 nL compound, profiling panel (AID 1168); conditions: JC-1 mitochondrial fluorescence, higher = more signal, called active from +8 up or from −8 down; note: test concentration not given here
[18] = JC-1 mitochondrial signal, unstimulated myeloma cells – cell-based, JC-1 fluorescence, RPMI8226, 24 h, 100 nL compound, profiling panel (AID 1169); conditions: JC-1 mitochondrial potential fluorescence, higher = more signal; note: test concentration not given here
[19] = JC-1 mitochondrial signal, unstimulated MM1S myeloma – cell-based, JC-1 fluorescence, 24 h, 100 nL compound, profiling panel (AID 1170); conditions: MM1S mitochondrial potential, higher = more signal; note: test concentration not given here
[20] = resazurin metabolic signal in A549 cells – cell-based, resazurin fluorescence, 24 h, PK04 Diversity Set, profiling panel (AID 1171); conditions: A549 viability, higher = more signal, called active from +8 up or from −8 down; note: test concentration not given here

Sequence of NADPH oxidase 2 (Homo sapiens) (P04839 whole entry, looked up): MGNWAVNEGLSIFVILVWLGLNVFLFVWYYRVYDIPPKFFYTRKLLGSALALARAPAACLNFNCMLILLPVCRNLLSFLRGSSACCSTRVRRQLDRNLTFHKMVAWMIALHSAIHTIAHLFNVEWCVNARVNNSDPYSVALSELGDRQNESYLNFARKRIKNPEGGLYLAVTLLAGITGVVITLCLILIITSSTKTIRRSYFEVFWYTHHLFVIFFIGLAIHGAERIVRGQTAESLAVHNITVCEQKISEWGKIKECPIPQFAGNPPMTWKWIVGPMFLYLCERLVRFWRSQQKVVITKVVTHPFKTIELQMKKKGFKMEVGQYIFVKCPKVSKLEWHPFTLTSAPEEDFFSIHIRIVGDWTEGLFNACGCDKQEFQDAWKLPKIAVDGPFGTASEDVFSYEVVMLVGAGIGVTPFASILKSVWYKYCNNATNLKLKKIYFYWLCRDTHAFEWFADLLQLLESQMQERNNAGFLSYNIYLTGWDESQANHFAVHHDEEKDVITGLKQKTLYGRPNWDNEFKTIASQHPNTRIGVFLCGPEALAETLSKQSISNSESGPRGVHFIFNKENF
Sequence of NADPH oxidase 4 (Homo sapiens) (Q9NPH5 whole entry, looked up): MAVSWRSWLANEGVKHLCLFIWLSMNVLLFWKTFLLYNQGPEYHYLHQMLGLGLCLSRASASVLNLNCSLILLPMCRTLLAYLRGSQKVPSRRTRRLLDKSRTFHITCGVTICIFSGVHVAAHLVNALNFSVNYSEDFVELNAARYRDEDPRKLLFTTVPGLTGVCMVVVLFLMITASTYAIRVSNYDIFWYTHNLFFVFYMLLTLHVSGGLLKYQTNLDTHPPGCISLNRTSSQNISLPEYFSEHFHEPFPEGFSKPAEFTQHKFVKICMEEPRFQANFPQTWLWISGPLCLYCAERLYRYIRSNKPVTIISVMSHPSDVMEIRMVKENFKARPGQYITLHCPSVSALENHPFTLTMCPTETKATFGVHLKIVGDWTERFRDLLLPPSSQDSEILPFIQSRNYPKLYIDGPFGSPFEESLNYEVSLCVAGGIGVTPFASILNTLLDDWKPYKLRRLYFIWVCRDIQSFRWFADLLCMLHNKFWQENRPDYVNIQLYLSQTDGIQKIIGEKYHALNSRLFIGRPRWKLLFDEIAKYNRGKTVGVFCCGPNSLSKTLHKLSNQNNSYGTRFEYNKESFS
Sequence of NADPH oxidase 5 (Homo sapiens) (Q96PH1 whole entry, looked up): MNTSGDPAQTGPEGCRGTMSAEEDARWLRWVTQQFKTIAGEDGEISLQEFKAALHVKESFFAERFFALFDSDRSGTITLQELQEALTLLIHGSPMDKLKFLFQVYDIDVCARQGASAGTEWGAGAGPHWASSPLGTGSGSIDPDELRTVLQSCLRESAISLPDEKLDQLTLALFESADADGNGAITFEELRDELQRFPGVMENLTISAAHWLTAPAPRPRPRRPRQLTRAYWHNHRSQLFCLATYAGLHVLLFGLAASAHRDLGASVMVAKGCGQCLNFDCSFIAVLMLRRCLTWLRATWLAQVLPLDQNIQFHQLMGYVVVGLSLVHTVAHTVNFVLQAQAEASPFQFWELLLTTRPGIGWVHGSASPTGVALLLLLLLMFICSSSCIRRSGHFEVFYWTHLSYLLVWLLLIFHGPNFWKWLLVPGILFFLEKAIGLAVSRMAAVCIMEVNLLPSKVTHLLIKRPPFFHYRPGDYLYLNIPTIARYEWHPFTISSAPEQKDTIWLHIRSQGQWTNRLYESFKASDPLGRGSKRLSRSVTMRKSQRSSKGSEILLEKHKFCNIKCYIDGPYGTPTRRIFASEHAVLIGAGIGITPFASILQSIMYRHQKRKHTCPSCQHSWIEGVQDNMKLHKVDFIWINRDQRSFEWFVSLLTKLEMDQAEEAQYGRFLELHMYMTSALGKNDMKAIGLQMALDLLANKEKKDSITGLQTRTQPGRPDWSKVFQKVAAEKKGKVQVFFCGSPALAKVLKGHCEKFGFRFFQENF

Structure (SMILES) | z-score [1] | composite z-score [2] | z-score [3] | z-score [4] | z-score [5] | z-score [6] | z-score [7] | z-score [8] | z-score [9] | z-score [10] | z-score [11] | z-score [12] | z-score [13] | z-score [14] | z-score [15] | z-score [16] | z-score [17] | z-score [18] | z-score [19] | z-score [20]
CC(=O)Nc1cc(Br)ccc1C(=O)O | -0.657 (inactive) | 0.0494 | 0.552 (inactive) | 0.501 (inactive) | -0.904 (inactive) | 0.305 (inactive) | -0.107 | 0.385 (inactive) | -0.128 (inactive) | -0.269 | 0.665 | 0.747 | 0.332 | -0.906 | -0.178 | -0.598 | -0.672 (inactive) | -0.685 | 1.05 | -0.243 (inactive)
CC(C)c1ccc(NN2C(C(O)c3c(F)cccc3Cl)C=CC3C(=O)N(c4ccccc4)C(=O)C32)cc1 (stereo not given) | -2.03 (inactive) | 1.22 | 2.86 (inactive) | 1.18 (inactive) | 1.12 (inactive) | 1.02 (inactive) | -1.02 | -1.38 (inactive) | -5.38 (inactive) | -4.14 | -0.755 | 0.205 | -0.314 | -0.414 | -1.32 | -2.03 | -2.25 (inactive) | -0.738 | 0.584 | -1.71 (inactive)
[N-]=[N+]=NCc1ccccc1C[C@]1(C(=O)NCCN2CCOCC2)N=C(c2ccc(OCCCO)cc2)O[C@H]1c1ccccc1N=[N+]=[N-] | 0.991 (inactive) | 0.586 | 34.3 (active) | 31.4 (active) | 2.82 (inactive) | 8.68 (active) | -0.176 | -1.69 (inactive) | 0.636 (inactive) | -0.368 | -0.872 | 0.233 | -1.61 | -1.68 | -0.806 | 0.815 | 0.707 (inactive) | -1.02 | -1.16 | -0.901 (inactive)
CO[C@H]1O[C@H](CO)[C@@H](OC(=O)Nc2ccc(Oc3ccccc3)cc2)[C@H](OC(=O)Nc2ccccc2)[C@H]1OC(=O)Nc1ccccc1 | 0.415 (inactive) | 0.407 | 3.14 (inactive) | 1.09 (inactive) | 1.4 (inactive) | 0.766 (inactive) | 0.696 | -0.909 (inactive) | -3.18 (inactive) | -0.854 | -1.63 | 0.547 | -3.37 | -2.24 | -3.61 | -0.684 | 1.2 (inactive) | -1.31 | -0.427 | -3.41 (inactive)
CCCCC(CC)C(O)C1C=CC2C(=O)N(c3ccccc3)C(=O)C2N1Nc1ccccc1 (stereo not given) | -1.61 (inactive) | 0.448 | 1.1 (inactive) | -0.627 (inactive) | 2.18 (inactive) | -1.72 (inactive) | 1.14 | -2.98 (inactive) | -5.21 (inactive) | -5.76 | -0.5 | 0.0749 | -0.315 | -0.137 | -0.841 | -2.35 | 0.633 (inactive) | -0.48 | 0.00945 | -0.885 (inactive)
N[C@@H](Cc1ccccc1)Cn1cc(-c2ccccc2)nn1 | -2.54 (inactive) | 0.271 | 5.12 (inactive) | 0.745 (inactive) | 0.0287 (inactive) | 0.53 (inactive) | -0.209 | 0.659 (inactive) | 0.45 (inactive) | 0.448 | -0.192 | -0.711 | -0.0622 | -1.57 | -0.0672 | 1.18 | 0.399 (inactive) | -0.515 | 0.137 | 0.837 (inactive)
Cc1ccc([C@H]2[C@H](C(=O)O)[C@H](Sc3ccccc3)[C@@H](C(C)C)N2S(=O)(=O)c2ccc(C)cc2)cc1 | -1.51 (inactive) | -0.0675 | 1.09 (inactive) | 0.456 (inactive) | -0.922 (inactive) | 0.781 (inactive) | -0.137 | 1.01 (inactive) | 0.349 (inactive) | 1.16 | -0.74 | -0.594 | -0.447 | -0.0237 | -0.802 | -1.63 | 0.327 (inactive) | -0.199 | -0.437 | -0.064 (inactive)
Cc1ccc(S[C@]2(C(=O)NCc3ccccc3)CC(=O)N(Cc3ccccc3)[C@@H]2c2ccc(CO)cc2)cc1 | -1.24 (inactive) | -0.188 | 1.27 (inactive) | 0.115 (inactive) | -0.376 (inactive) | -0.234 (inactive) | 0.0768 | -1.51 (inactive) | 0.494 (inactive) | -0.189 | 0.778 | 0.147 | 0.0772 | -0.195 | -0.615 | -0.452 | 0.645 (inactive) | 0.0195 | -0.172 | -0.114 (inactive)
CCOC(=O)[C@H]1C/C=C/C[C@H](C(=O)OCC)C(=O)O[C@H]2[C@@H](OC)O[C@H](CO)[C@@H](OC(=O)Nc3ccc4c(c3)OCO4)[C@@H]2OC1=O | 1.2 (inactive) | -0.0727 | 4.49 (inactive) | 1.81 (inactive) | -0.564 (inactive) | 1.73 (inactive) | 0.483 | -1.09 (inactive) | -0.854 (inactive) | -0.02 | -2.58 | -0.256 | -5 | -3.35 | -4.14 | -3.1 | 1.56 (inactive) | -0.975 | -1.75 | -5 (inactive)
COCCOC(=O)N1C(=O)[C@@]2(c3cc(C#CCC(C(=O)OC)C(=O)OC)ccc31)[C@H](C(=O)N1CCN(c3ncccn3)CC1)[C@H]1C(=O)O[C@H](c3ccccc3)[C@H](c3ccccc3)N1[C@@H]2c1ccc(OCCO)cc1 | 3.02 (inactive) | -0.0511 | 17.3 (active) | 3.12 (inactive) | -0.153 (inactive) | 0.857 (inactive) | 2.2 | 1.41 (inactive) | 1.43 (inactive) | 0.897 | 1.68 | 1.02 | 0.674 | 0.65 | 1.21 | -0.656 | 1.86 (inactive) | -0.303 | -1.16 | 0.665 (inactive)
